# From PubChem BioAssay AID2328 (The Scripps Research Institute Molecular Screening Center, 2010)
# This is one part of the list. A number with no mark means an inactive call.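 Rule for the calls: active = mean inhibition over triplicates above a set limit taken from the primary EBNA-1 screen (cut at about 37% in these data); inactive = the rest.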
# Molecular target: Lytic switch protein BZLF1 (Epstein-Barr virus (strain B95-8)) (UniProt P03206)
# Assay: blockers of Zta binding to ZRE DNA – biochemical, fluorescence polarization, triplicate, counter-screen for EBNA-1 inhibitor project (AID 2328);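 note: purified full length Zta protein with Cy5 labeled ZRE DNA probe; 0% = Zta with DMSO and 100% = wells lacking Zta protein; inhibitors lower polarization by freeing the labeled DNA probe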
# Details: Cy5 fluorescence polarization, at 11.1 µM, stronger effect = higher value
# Sequence of Lytic switch protein BZLF1 (Epstein-Barr virus (strain B95-8)) (P03206 whole entry, looked up): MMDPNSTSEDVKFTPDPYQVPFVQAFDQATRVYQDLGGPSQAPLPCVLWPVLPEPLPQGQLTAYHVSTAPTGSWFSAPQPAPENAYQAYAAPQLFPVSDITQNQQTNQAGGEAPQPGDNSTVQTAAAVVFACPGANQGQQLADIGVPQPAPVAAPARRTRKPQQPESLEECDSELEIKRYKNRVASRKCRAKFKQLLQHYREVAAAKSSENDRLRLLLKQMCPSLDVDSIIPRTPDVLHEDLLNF
row,SMILES,inhibition [%]
1,Nc1nnc(SCC(=O)Nc2ccc3nc(SCC(=O)Nc4ccccc4)sc3c2)s1,8.16
2,CCOc1cccc(NC(=O)Cn2nc(-c3ccc4c(c3)OCCO4)ccc2=O)c1,-0.94
3,Cc1ccc(-c2nn(-c3ccccc3)cc2/C=C2\SC(=S)N(CCCCCC(=O)O)C2=O)o1,5.22
4,COc1ccc(CNc2nc3c(c(=O)[nH]c(=O)n3C)n2Cc2ccccc2)cc1,-15.5
5,N#Cc1nc(N)nc(N(c2ccccc2)c2ccccc2)n1,-3.66
6,COc1ccc(NC(=O)NCc2ccc3c(c2)OCO3)c(OC)c1,-15.6
7,Cc1cccc(N(CC(=O)Nc2ccc(-c3nc4ccc(C)cc4s3)cc2)S(C)(=O)=O)c1,13.4
8,CC(=O)Nc1ccc(S(=O)(=O)NCC(=O)OCc2cc(=O)oc3ccc4ccccc4c23)cc1,7.35
9,CCOC(=O)c1ccc(NC(=O)C2CC(=O)Nc3nc4ccccc4n32)cc1 (stereo unspecified),-17.7
10,CCOc1[nH]n(-c2ccc(Cl)cc2)c(=O)c1C=Nc1ccc(O)cc1,6.97
11,CC(=O)c1c(C)[nH]c(C(=O)OCC(=O)Nc2sc3c(c2C#N)CCCC3)c1C,5.6
12,Cc1[nH]n(C(N)=S)c(=O)c1N=Nc1ccc(Cl)cc1Cl,-7.48
13,Cc1ccc(C(=O)NNC(=O)c2cc3cc4ccccc4nc3s2)cc1,7.01
14,COC(=O)C1=CN(Cc2ccc(OC)cc2)C=C(C(=O)OC)C1c1ccc(O)c(OC)c1,-0.26
15,O=C(CCCn1c(SCC(=O)c2ccc(F)cc2)nc2ccccc2c1=O)NCc1ccco1,10.2
16,Cc1cccc(NC(=O)Cn2c(=O)n(Cc3ccccc3)c(=O)c3c(C)c(C)sc32)c1,-8.61
17,O=C(Nc1cccc(NC(=O)c2ccc(Br)cc2)c1)c1ccccc1,4.83
18,COc1ccc(C(=O)CSc2nnc(NC(=O)C3CC(=O)N(c4cccc(OC)c4)C3)s2)cc1 (stereo unspecified),-0.54

row,SMILES,inhibition [%]
1,O=C(Nc1ccc2ccccc2c1)Nc1ccc2snnc2c1,1.17
2,COc1ccc(-c2ccc(Nc3ccc(S(=O)(=O)N4CCCC4)cc3)nn2)cc1OC,-8.43
3,CCOc1ccc(NC(=O)c2ccc(NC(=O)COC(=O)c3ccc(NC(=O)CC#N)cc3)cc2)cc1,6.56
4,N#Cc1ccc(N2Cc3ccccc3/C2=N/C(=O)Nc2ccc(Cl)cc2)cc1,-9.43
5,Cc1ccc(O)c(/C=N/NC(=O)COc2ccc3c(C)cc(=O)oc3c2)c1,-17
6,COc1ccc(C(=O)Nc2cccc(NC(=O)c3ccc(OC)cc3OC)n2)c(OC)c1,7.79
7,CCOc1ccc(OCC)c(NC(=O)C(NS(=O)(=O)c2ccc3c(c2)oc(=O)n3C)C(C)C)c1 (stereo unspecified),22.3
8,O=C(COc1ccc(/C=N/NC(=O)c2ccc(O)cc2)cc1)Nc1ccc([N+](=O)[O-])cc1,31.8
9,CCc1nccn1S(=O)(=O)c1cccc([N+](=O)[O-])c1,0.63
10,COc1ccc(C)cc1NC(=O)NCc1ccccn1,-2.35
11,CCC(=O)Nc1ccc(C(=O)Nc2ccc3c(c2)C(=O)N(CC2CCCO2)C3=O)cc1 (stereo unspecified),-3.33
12,COc1ccc(-c2nonc2NC(=O)c2oc3ccc(F)cc3c2C)cc1OC,-0.1
13,CCOc1ccc(C(=O)NC(=S)Nc2ccc(NC(=O)C(C)C)cc2)cc1[N+](=O)[O-],-3.36
14,COc1ccc(CCNC(=S)N2CCN(S(=O)(=O)c3ccc(F)cc3)CC2)cc1,-0.49
15,C/C(=N\N=C(N)N)c1ccc(Cl)cc1,1.14
16,COC(=O)CSc1nc(C)c2ccc(OC)cc2n1,-0.69
17,CCOc1cccc(SCc2noc(C(=O)NC(C)C)c2C(=O)O)c1,2.79
18,Nc1ccc(S(=O)(=O)Nc2nccc(/C=C/c3ccc(Br)s3)n2)cc1,-3.48
